From PubChem BioAssay (EPA / NIEHS) come the findings set out here.

Records with an inconclusive call do not appear. Calls of active or inactive are those of the source. The calls were made as follows: active = hit-call score of the fitted dose curve at least 0.9, where 1 is the maximum; inconclusive = response in the unintended direction; inactive = score below 0.9.

This assay in a line: CLD_ACTIN_48hr: CellzDirect (CLD) Gene Expression Assay for Baseline Control (Actin) at 48 hours (AID 2283702). How it is done:
CLD_48hr is a cell-based, multiplexed-readout assay that uses hepatocyte, a human liver primary cell, with measurements taken at 48 hours after chemical dosing in a 96-well plate.CLD_ACTIN_48hr is one of 16 assay component(s) measured or calculated from the CLD_48hr assay. It is designed to make measurements of mRNA induction, a form of inducible reporter, as detected with chemiluminescence signals by Quantitative Nuclease Protection Assay (qNPA) technology.Data from the assay component CLD_ACTIN_48hr was analyzed at the endpoint, CLD_ACTIN_48hr, in the positive analysis fitting direction relative to DMSO as the negative control and baseline of activity. Using a type of inducible reporter, gain-of-signal activity can be used to understand changes in the reporter gene as they relate to the gene ACTA1. Furthermore, this assay endpoint can be referred to as a secondary readout, because this assay has produced multiple assay endpoints where this one serves a background control function. To generalize the intended target to other relatable targets, this assay endpoint is annotated to the background measurement intended target family, where subfamily is baseline control.
Human hepatocyte cultures were treated daily for two consecutive days with fresh dosing solutions containing appropriate concentrations of the 320 ToxCast chemicals (chemical identities were blinded to CellzDirect and other ToxCast collaborators), vehicle control (0.2% DMSO), and positive control inducers as summarized in Table 1. Due to the large number of treatment groups and chemicals examined, the ToxCast chemicals were divided into two groups (spanning two independent cultures of hepatocytes from separate donor preparations (Hu778: ToxCast plates 1 and 2; Hu776: ToxCast plates 3 and 4). Each preparation of human hepatocyte cultures was treated with respective vehicle control, medium only control, set of six positive controls/reference chemicals for the five hepatic receptor pathways, and a subset of eight of the ToxCast chemicals (indoxacarb, pyrithiobac-sodium, norflurazon, cyhalofop-butyl, methomyl, thiram, acetochlor, and propiconazole). These replicate data, coupled with internal replicates designed within the blinded ToxCast chemical library, provided additional data to evaluate interindividual differences between hepatocyte preparations and their potential impact on chemical profiles.Cell morphology and integrity were evaluated using phase-contrast microscopy as an indicator of hepatocyte cell health (Tyson & Green, 1987). Cultures for each treatment group (i.e., media, vehicle [0.2% DMSO], positive control inducers [multiple concentrations], and the ToxCast chemicals [multiple concentrations]) were observed and cell morphology was assessed relative to vehicle control cultures at each harvest time point (0, 6, 24, or 48 h). […] Images were evaluated at the conclusion of the study to assess changes in cell integrity and account for the effects of chemical exposure on uncharacteristic changes in concentration-dependent gene expression profiles. The results from these determinations of apparent cytotoxicity were annotated (yes/no) alongside the corresponding qNPA data for reference.At the conclusion of each treatment period, hepatocyte cultures (96-well) were washed with 1 volume of HBSS, lysed by addition of 25 ul ArrayPlate lysis buffer (HTG, Tucson, AZ), and 70 ul/well of Denaturation Oil, denatured by incubation at 95C for 10 min, and frozen at approximately -70C until analysis by nuclease protection assay (qNPA) (Roberts et al., 2007). For qNPA analysis, cell lysates were thawed at 50C for approximately 30 min, qNPA probes were added, and samples were incubated at 95C for 10 min to begin the detection process by denaturing the target RNA, dissociating the duplexes and secondary structure hybridization. At the conclusion of the hybridization period, S1 nuclease reagent was added to each sample to digest all nonprotected nucleotides at 50C for 60-90 min. […]
Regarding `CCS(=O)(=O)c1cccnc1S(=O)(=O)NC(=O)Nc1nc(OC)cc(OC)n1`, the compound was called inactive. With `O=C(O)C(F)(F)C(F)(F)C(F)(F)C(F)(F)C(F)(F)C(F)(F)C(F)(F)F`, the compound was called inactive.

On to `CCN(CC)C(=O)SCc1ccc(Cl)cc1`, for which the result was inactive. On to `CC(C)N(C(=O)COc1nnc(C(F)(F)F)s1)c1ccc(F)cc1`, for which the compound was classed as inactive. Consider `CNC(=O)/C=C(\C)OP(=O)(OC)OC`, for which the result was inactive.

Take `N#Cc1c(Cl)c(Cl)c(Cl)c(C#N)c1Cl`: the outcome was inactive.

Regarding `COC(=O)c1ccccc1S(=O)(=O)NC(=O)Nc1nc(C)nc(OC)n1`, the call was inactive. Take `N#CN`: the compound was called inactive. Then `O=[N+]([O-])/N=C1\NCCN1Cc1ccc(Cl)nc1`, with “inactive”; and `OCCOc1ccccc1`, with “inactive”; and `Cc1[nH]c(=O)n(C(C)(C)C)c(=O)c1Cl`, with “inactive”. Turning to `CCC(C)(NC(=O)c1cc(Cl)c(C)c(Cl)c1)C(=O)CCl` (stereo not drawn), the call was inactive. With `O=[N+]([O-])c1c(Cl)c(Cl)c(Cl)c(Cl)c1Cl`, the compound was called inactive. Under `Cc1cc(C)nc(NC(=O)NS(=O)(=O)c2ccccc2C(=O)OC2COC2)n1` stands “inactive”. In the case of `CNC(=O)Oc1ccccc1OC(C)C`, the compound was called inactive. Consider `O=S(=O)(O)C(F)(F)C(F)(F)C(F)(F)C(F)(F)C(F)(F)C(F)(F)C(F)(F)C(F)(F)F`, for which the call was inactive. Then `O=C1c2ccccc2C(=O)N1SC(Cl)(Cl)Cl`, with “inactive”; and `CNC(=O)CSP(=S)(OC)OC`, with “inactive”. Then `COP(=O)(OC)OC=C(Cl)Cl`, with “inactive”. Then `CNC(=O)Oc1cccc(N=CN(C)C)c1`, with “inactive”; and `O=C(NC(=O)c1c(F)cccc1F)Nc1ccc(OC(F)(F)C(F)OC(F)(F)F)c(Cl)c1` (stereo not drawn), with “inactive”; and `O=C(O)CCCOc1ccc(Cl)cc1Cl`, with “inactive”. As for `Oc1cc(Cl)ccc1Oc1ccc(Cl)cc1Cl`, the compound was classed as inactive.

Regarding `CC(C)OC(=O)Nc1cccc(Cl)c1`, the call was inactive. For the compound `CC[C@H](C)[C@H]1O[C@]2(C=C[C@@H]1C)C[C@@H]1C[C@@H](C/C=C(\C)[C@@H](O[C@H]3C[C@H](OC)[C@@H](O[C@H]4C[C@H](OC)[C@@H](O)[C@H](C)O4)[C@H](C)O3)[C@@H](C)/C=C/C=C3\CO[C@@H]4[C@H](O)C(C)=C[C@@H](C(=O)O1)[C@]34O)O2` (tested in a mixture with another compound), the compound was called inactive. On to `CC1(c2ccc(Oc3ccccc3)cc2)OC(=O)N(Nc2ccccc2)C1=O` (stereo not drawn), for which the compound was classed as inactive. In the case of `O=C(O)COc1ccc(Cl)cc1Cl`, the call was inactive.

Turning to `CCOCN(C(=O)CCl)c1c(C)cccc1CC`, the compound was classed as inactive.
